# Data published in PubChem BioAssay (Tox21).
# Values without a mark were called inactive. Inconclusive results are not listed. Where a call stands in place of a potency, no number is given. Calls of active or inactive are those of the source. Unless noted, the call rests on the fitted dose curve.
# Key:
# [1] = Nuclear factor erythroid 2-related factor 2/antioxidant responsive element (Nrf2/ARE) small molecule agonists: qHTS cell viability counter screen in human keratinocytes (AID 1919968; active means well fitted curve in the direction sought with a large enough effect in the repeat runs; an effect the other way counts as inactive or inconclusive; further: nearly all actives have a fitted effect of over 55% in size)
# How it was run: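 KeratinoSens cells (HaCaT keratinocytes stably carrying an ARE-luciferase reporter) were seeded at 1,500 cells/well and rested 5 h at 37 C/5% CO2. They were then exposed to compounds in DMSO for 23 h. Viability was read by CellTiter-Fluor fluorescence after 1 h.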
# [2] = Nuclear factor erythroid 2-related factor 2/antioxidant responsive element (Nrf2/ARE) small molecule agonists: luciferase reporter gene qHTS assay in human keratinocytes (AID 1919969); further: nearly all actives have a fitted effect of over 35% in size
# [3] = biological target: Gonadotropin-releasing hormone receptor (Homo sapiens) (UniProt P30968); test: Human gonadotropin-releasing hormone receptor (GnRHR) small molecule agonists, calcium flux assay in GnRHR-HEK293 cells (AID 1920063); further: nearly all actives have a fitted effect of over 35% in size
# How it was run: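 HEK293 cells stably expressing human GnRHR were plated 18 h at 37 °C, loaded with calcium dye 1 h at 37 °C, then given compound in agonist mode; fluorescence (Ex/Em 480/540) read kinetically for 3 min at 1 s intervals.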
# [4] = biological target: KiSS-1 receptor (Homo sapiens) (UniProt Q969F8); test: Human kisspeptin (KISS1R) small molecule agonists, calcium flux assay in KISS1R-HEK293 cells (AID 1920064; active means well fitted curve in the direction sought with a large enough effect in the repeat runs; an effect the other way counts as inactive or inconclusive)
# How it was run: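 HEK293 cells stably expressing human KISS1R were plated 18 h at 37 °C, loaded with calcium dye for 1 h at 37 °C, then given compound by pin tool. Fluorescence (Ex/Em 480/540) was read kinetically for 3 min.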
# [5] = G protein-coupled receptor (GPCR) small molecule agonists, calcium flux assay: HEK293 wild type cell line counter screen (AID 1920065)
# How it was run: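 Cells were plated and cultured 18 h at 37 C/5% CO2, then loaded with calcium dye for 1 h at 37 C. Compounds in DMSO were pin-transferred in agonist mode, and fluorescence (Ex/Em 480/540) was read kinetically for 3 min at 1 s intervals.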
# [6] = p53 small molecule agonists, cell-based qHTS assay with human liver microsomes (AID 1963577);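 further: p53 response element beta-lactamase reporter cells with liver microsomes plus NADPH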
# How it was run: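 p53RE-bla cells; 5 h settle, 37 C/5% CO2; cpd + HLM 0.5 mg/mL + NADPH 0.5 mg/mL (final); 16 h 37 C; LiveBLAzer 2 h RT dark; fluorescence readout.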
# [7] = p53 small molecule agonists, cell-based qHTS assay with rat liver microsomes (AID 1963578)
# How it was run: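 Rat liver microsome activation: microsomes 0.5 mg/mL, NADPH 0.5 mg/mL final; p53RE-bla cells, 16 h 37 C; LiveBLAzer readout, 2 h RT dark.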
# [8] = p53 small molecule agonists, cell-based qHTS assay with human liver microsomes: qHTS cell viability counter screen (AID 1963579); further: nearly all actives have a fitted effect of over 45% in size
# How it was run: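 Luminescent CellTiter-Glo read-out, 30 min at room temperature, gauged cytotoxicity in p53RE-bla cells exposed 16 h at 37 C to DMSO-dissolved compounds with metabolic activation by human liver microsomes and NADPH, each 0.5 mg/mL final.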
# [9] = p53 small molecule agonists, cell-based qHTS assay with rat liver microsomes: qHTS cell viability counter screen (AID 1963580); further: nearly all actives have a fitted effect of over 45% in size
# How it was run: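 p53RE-bla HCT-116 cells (4,000/well) rested 5 h at 37 C, then given Tox21 compounds in DMSO with rat liver microsomes (0.5 mg/mL final) plus NADPH (0.5 mg/mL final) for 16 h at 37 C. Viability read by CellTiter-Glo luminescence after 30 min at room temperature.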
# [10] = p53 small molecule agonists, cell-based qHTS assay: qHTS cell viability counter screen (AID 1963581); further: nearly all actives have a fitted effect of over 45% in size
# How it was run: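 p53RE-bla HCT-116 cells were exposed to compounds for 16 h at 37 C; after the beta-lactamase FRET read in the same wells, CellTiter-Glo was added and luminescence (intracellular ATP) read after 30 min at room temperature.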
# [11] = p53 small molecule agonists, cell-based qHTS assay (AID 1963582; active means well fitted activation curve with a large enough effect in the signal ratio in the repeat runs, not every such curve was filed as active; the % refers to the signal ratio)
# How it was run: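 p53RE-bla beta-lactamase reporter cells rested 5 h at 37 C/5% CO2, then received compounds in DMSO by pin transfer and were incubated 16 h at 37 C. LiveBLAzer B/G FRET substrate was loaded for 2 h at room temperature before fluorescence reading.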
# [12] = biological target: 5-hydroxytryptamine receptor 2A (Homo sapiens) (UniProt P28223); test: 5-hydroxytryptamine receptor 2A (HTR2A) small molecule antagonists, cell-based qHTS assay (AID 1963586); further: nearly all actives have a fitted effect of over 45% in size; further: potency means the concentration at half of the fitted maximal effect
# How it was run: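 Antagonist-mode intracellular calcium assay: DOI (4 nM) added after 5 min compound pre-incubation at room temperature to dye-loaded HTR2A-CHO cells. Fluorescence followed for 3 min, sampled every second.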
# [13] = biological target: 5-hydroxytryptamine receptor 2A (Homo sapiens) (UniProt P28223); test: 5-hydroxytryptamine receptor 2A (HTR2A) small molecule agonists, cell-based qHTS assay (AID 1963587); further: nearly all actives have a fitted effect of over 30% in size
# How it was run: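 HTR2A-CHO cells, plated 18 h at 37 C/5% CO2, dye-loaded 1 h at 37 C; compounds in DMSO added by pin tool (agonist mode). Intracellular calcium flux read as kinetic fluorescence on FDSS over 2 min at 1 s intervals.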
# [14] = biological target: Muscarinic acetylcholine receptor M1 (Homo sapiens) (UniProt P11229); test: Cholinergic receptor muscarinic 1 (CHRM1) small molecule agonists, cell-based qHTS assay (AID 1963589); further: nearly all actives have a fitted effect of over 35% in size
# How it was run: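 CHO cells stably expressing human CHRM1, seeded 18 h at 37 C/5% CO2, dye-loaded 1 h at 37 C, then given compound in agonist mode; intracellular calcium fluorescence read kinetically at 1 s intervals. Fifteen concentrations, three independent runs.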
# [15] = cAMP Responsive Elements (CRE) small molecule agonists, cell-based qHTS assay (AID 1963590)
# How it was run: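 CRE-bla HEK 293T cells in DMEM with 10% dialyzed FBS, NEAA, pyruvate and 25 mM HEPES were plated 18 h at 37 C/5% CO2, then exposed to compounds in DMSO for 3 h before LiveBLAzer B/G FRET substrate addition.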
# [16] = cAMP Responsive Elements (CRE) small molecule antagonists, cell-based qHTS assay (AID 1963591; active means well fitted inhibition curve with a large enough effect in the signal ratio in the repeat runs, not every such curve was filed as active; the % refers to the signal ratio)
# How it was run: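 CRE-bla HEK293T cells were plated 18 h at 37 °C/5% CO2, pinned with compound in DMSO, then stimulated with NKH477 at 0.25 uM final for 3 h. LiveBLAzer B/G FRET substrate was added and plates incubated 2 h at room temperature.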
# [17] = biological target: Beta-2 adrenergic receptor (Homo sapiens) (UniProt P07550); test: Adrenergic beta2 receptor (ADRB2) small molecule antagonists, cell-based qHTS assay (AID 1963592); further: series mostly up to about 92 µM; nearly all actives have a fitted effect of over 50% in size
# How it was run: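 Cells (CHO, stable ADRB2 overexpression) incubated 18-20hr at 37C; compounds added from DMSO; agonist mix (1nM isoproterenol, 100uM IBMX, 25uM Ro-20-1724) added; 0.5hr RT; d2-cAMP and anti-cAMP-cryptate added; 1hr RT; 665/615 nm read.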
# [18] = biological target: D(2) dopamine receptor (Homo sapiens) (UniProt P14416); test: Dopamine D2 receptor (DRD2) small molecule agonists, cell-based qHTS assay (AID 1963594); further: nearly all actives have a fitted effect of over 35% in size
# How it was run: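 HEK293 cells stably expressing DRD2 were cultured 24 h at 37 C, then given Ro20-1724 (0.1 mM final) and compounds for 10 min at room temperature. NKH477 (200nM) was then added for 30 min. cAMP was read by HTRF.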
# [19] = biological target: D(2) dopamine receptor (Homo sapiens) (UniProt P14416); test: Dopamine D2 receptor (DRD2) small molecule antagonists, cell-based qHTS assay (AID 1963595; active means well fitted inhibition curve with a large enough effect in the signal ratio in the repeat runs, with a control signal flat; the % refers to the signal ratio)
# How it was run: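 Stable D2 receptor HEK293 line, 24 h after seeding. Compound preincubated 10 min, then quinpirole (12 nM) with forskolin analogue NKH477 (200 nM), 30 min, room temperature. Detection by time-resolved FRET of cAMP.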
# Sequence of 5-hydroxytryptamine receptor 2A (Homo sapiens) (P28223 whole entry, looked up): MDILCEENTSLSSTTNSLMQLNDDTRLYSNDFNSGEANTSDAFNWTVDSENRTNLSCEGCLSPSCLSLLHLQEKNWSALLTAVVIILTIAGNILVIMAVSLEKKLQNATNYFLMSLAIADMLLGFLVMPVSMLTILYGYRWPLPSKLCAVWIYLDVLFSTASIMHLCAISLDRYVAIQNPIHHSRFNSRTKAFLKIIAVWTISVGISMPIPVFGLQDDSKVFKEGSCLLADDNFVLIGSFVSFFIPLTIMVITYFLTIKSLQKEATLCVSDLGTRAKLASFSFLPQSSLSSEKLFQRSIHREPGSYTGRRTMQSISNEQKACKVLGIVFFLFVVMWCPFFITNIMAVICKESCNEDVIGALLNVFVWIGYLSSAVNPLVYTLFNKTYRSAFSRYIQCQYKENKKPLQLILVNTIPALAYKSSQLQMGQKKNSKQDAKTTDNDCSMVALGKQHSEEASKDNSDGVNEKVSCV
# Sequence of KiSS-1 receptor (Homo sapiens) (Q969F8 whole entry, looked up): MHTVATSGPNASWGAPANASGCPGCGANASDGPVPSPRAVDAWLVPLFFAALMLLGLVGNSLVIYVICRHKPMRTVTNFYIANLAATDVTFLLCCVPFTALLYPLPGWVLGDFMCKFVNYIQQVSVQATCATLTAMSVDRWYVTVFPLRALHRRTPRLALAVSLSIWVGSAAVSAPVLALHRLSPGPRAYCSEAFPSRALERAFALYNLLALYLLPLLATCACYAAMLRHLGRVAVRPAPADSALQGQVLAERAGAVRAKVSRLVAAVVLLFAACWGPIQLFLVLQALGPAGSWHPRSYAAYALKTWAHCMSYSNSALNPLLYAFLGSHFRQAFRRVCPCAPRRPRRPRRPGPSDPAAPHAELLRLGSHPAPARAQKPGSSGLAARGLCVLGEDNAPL
# Sequence of Muscarinic acetylcholine receptor M1 (Homo sapiens) (P11229 whole entry, looked up): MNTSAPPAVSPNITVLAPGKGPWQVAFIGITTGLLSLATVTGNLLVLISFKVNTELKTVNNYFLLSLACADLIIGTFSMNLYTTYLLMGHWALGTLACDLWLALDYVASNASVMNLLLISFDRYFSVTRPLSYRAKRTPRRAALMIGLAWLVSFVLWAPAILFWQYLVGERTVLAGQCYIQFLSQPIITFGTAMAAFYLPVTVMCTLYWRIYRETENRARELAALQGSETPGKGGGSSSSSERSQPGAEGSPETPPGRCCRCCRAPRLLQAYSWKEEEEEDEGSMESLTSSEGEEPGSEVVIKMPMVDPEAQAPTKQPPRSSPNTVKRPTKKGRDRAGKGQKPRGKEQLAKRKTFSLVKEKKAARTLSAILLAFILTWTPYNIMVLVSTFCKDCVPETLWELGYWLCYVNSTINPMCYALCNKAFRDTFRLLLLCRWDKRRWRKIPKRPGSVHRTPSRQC
# Sequence of Gonadotropin-releasing hormone receptor (Homo sapiens) (P30968 whole entry, looked up): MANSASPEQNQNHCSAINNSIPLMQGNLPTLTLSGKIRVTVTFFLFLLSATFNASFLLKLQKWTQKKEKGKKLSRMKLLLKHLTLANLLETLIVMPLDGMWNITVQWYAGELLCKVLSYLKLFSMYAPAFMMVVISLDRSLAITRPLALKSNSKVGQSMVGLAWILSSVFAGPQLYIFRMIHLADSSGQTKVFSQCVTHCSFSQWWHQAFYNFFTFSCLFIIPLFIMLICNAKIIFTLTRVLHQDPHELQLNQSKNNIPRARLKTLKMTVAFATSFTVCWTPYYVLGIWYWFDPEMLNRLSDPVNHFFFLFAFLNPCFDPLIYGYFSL
# Sequence of Beta-2 adrenergic receptor (Homo sapiens) (P07550 whole entry, looked up): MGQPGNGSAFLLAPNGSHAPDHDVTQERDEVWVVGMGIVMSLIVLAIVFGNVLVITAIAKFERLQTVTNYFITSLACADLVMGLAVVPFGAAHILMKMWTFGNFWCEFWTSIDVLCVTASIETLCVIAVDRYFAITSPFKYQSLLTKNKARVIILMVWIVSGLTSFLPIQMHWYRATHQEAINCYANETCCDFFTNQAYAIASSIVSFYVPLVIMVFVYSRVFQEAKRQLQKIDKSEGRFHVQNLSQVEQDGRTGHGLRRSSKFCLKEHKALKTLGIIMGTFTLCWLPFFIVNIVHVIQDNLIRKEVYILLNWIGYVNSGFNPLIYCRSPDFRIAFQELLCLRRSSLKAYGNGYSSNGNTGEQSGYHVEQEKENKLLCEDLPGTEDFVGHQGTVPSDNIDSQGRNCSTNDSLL
# Sequence of D(2) dopamine receptor (Homo sapiens) (P14416 whole entry, looked up): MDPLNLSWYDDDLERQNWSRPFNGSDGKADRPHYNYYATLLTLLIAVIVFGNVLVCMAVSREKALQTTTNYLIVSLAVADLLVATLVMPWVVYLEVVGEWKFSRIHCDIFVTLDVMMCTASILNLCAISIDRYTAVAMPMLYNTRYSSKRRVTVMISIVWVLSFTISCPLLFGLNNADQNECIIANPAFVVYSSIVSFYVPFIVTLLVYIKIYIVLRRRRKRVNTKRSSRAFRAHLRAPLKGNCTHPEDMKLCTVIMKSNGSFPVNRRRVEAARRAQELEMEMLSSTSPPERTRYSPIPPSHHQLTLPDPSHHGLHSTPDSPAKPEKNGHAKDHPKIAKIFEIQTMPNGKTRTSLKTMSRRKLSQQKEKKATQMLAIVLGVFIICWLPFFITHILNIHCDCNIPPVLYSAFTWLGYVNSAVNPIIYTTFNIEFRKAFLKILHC
smiles,measurement,setting,value
O=C(CCCl)NCc1ccccc1,Potency,[1],inactive
same,Potency,[2],inactive
same,Potency,[3],inactive
same,outcome,[4],inactive
same,outcome,[5],inactive
same,Potency,[6],inactive
same,Potency,[7],inactive
same,Potency,[8],inactive
same,Potency,[9],inactive
same,Potency,[10],inactive
same,Potency,[11],inactive
same,Potency,[12],inactive
same,Potency,[13],inactive
same,Potency,[14],inactive
same,Potency,[15],inactive
same,Potency,[16],inactive
same,Potency,[17],inactive
same,Potency,[18],inactive
same,Potency,[19],inactive
CCCCCCCCCCCCCCCCOP(=O)([O-])OCC[N+](C)(C)C,Potency,[1],inactive
same,Potency,[2],inactive
same,Potency,[3],inactive
same,outcome,[4],inactive
same,outcome,[5],inactive
same,Potency,[6],inactive
same,Potency,[7],inactive
same,Potency,[8],inactive
same,Potency,[9],inactive
same,Potency,[10],inactive
same,Potency,[11],inactive
same,Potency,[12],inactive
same,Potency,[13],inactive
same,Potency,[14],inactive
same,Potency,[15],inactive
same,Potency,[16],inactive
same,Potency,[17],inactive
same,Potency,[18],inactive
same,Potency,[19],inactive
Cc1nc(C)nc(N2C[C@@H](C)N(c3ccnc([C@@H](C)O)n3)[C@@H](C)C2)n1,Potency,[1],inactive
same,Potency,[2],inactive
same,Potency,[3],inactive
same,outcome,[4],inactive
same,outcome,[5],inactive
same,Potency,[6],inactive
same,Potency,[7],inactive
same,Potency,[8],inactive
same,Potency,[9],inactive
same,Potency,[10],inactive
same,Potency,[11],inactive
same,Potency,[12],inactive
same,Potency,[13],inactive
same,Potency,[14],inactive
same,Potency,[17],inactive
same,Potency,[18],inactive
CC(C(O)c1ccc(O)cc1)N1CCC(Cc2ccccc2)CC1 (stereo not given),Potency,[1],inactive
same,Potency,[2],inactive
same,Potency,[3],inactive
same,outcome,[4],inactive
same,outcome,[5],inactive
same,Potency,[6],inactive
same,Potency,[7],inactive
same,Potency,[8],inactive
same,Potency,[9],inactive
same,Potency,[10],inactive
same,Potency,[11],inactive
same,Potency,[12],16.3 µM (active)
same,Potency,[13],inactive
same,Potency,[14],inactive
same,Potency,[15],inactive
same,Potency,[16],inactive
same,Potency,[19],inactive
CCCCOCCOC(=O)COc1cc(Cl)c(Cl)cc1Cl,Potency,[1],inactive
same,Potency,[2],inactive
same,Potency,[3],inactive
same,outcome,[4],inactive
same,outcome,[5],inactive
same,Potency,[6],inactive
same,Potency,[7],inactive
same,Potency,[8],inactive
same,Potency,[9],inactive
same,Potency,[10],inactive
same,Potency,[11],inactive
same,Potency,[12],9.42 µM (active)
same,Potency,[13],inactive
same,Potency,[14],inactive
same,Potency,[16],inactive
same,Potency,[17],inactive
same,Potency,[19],inactive
C[N+]1(CC2COC(c3ccccc3)(c3ccccc3)O2)CCCCC1 (stereo not given),"activity change, negative = cytotoxicity",[1],-0.244% [at 19 µM]
same,"activity, positive = activation",[2],-7.02% [at 19 µM]
same,activity change,[3],"-0.634% [at 11.8 µM, hits give high values]"
same,activation,[4],-1.44% [at 15.8 µM]
same,activation,[5],0.724% [at 11.8 µM]
same,activation,[6],0.35% [at 13.5 µM]
same,activation,[7],-0.64% [at 13.6 µM]
same,"activity change, negative = cytotoxicity",[8],-12% [at 13.5 µM]
same,"activity change, negative = cytotoxicity",[9],4.65% [at 13.5 µM]
same,"activity change, negative = cytotoxicity",[10],-20.9% [at 13.5 µM]
same,activation,[11],0.97% [at 13.5 µM]
same,"activity, negative = inhibition",[12],-7.46% [at 12.7 µM]
same,activation,[13],-9.9% [at 15.9 µM]
same,activation,[14],10.6% [at 15.8 µM]
same,activation,[15],-0.37% [at 19 µM]
same,"activity change, negative = inhibition",[16],1.85% [at 18.9 µM]
same,"activity change, negative = inhibition",[17],-7.43% [at 19 µM]
same,activation,[18],-6.08% [at 19 µM]
Cc1cc(-c2ccccc2)nnc1NCCN1CCOCC1,Potency,[1],inactive
same,Potency,[2],inactive
same,Potency,[3],inactive
same,outcome,[4],inactive
same,outcome,[5],inactive
same,Potency,[6],inactive
same,Potency,[7],inactive
same,Potency,[8],inactive
same,Potency,[9],inactive
same,Potency,[10],inactive
same,Potency,[11],inactive
same,Potency,[12],inactive
same,Potency,[13],inactive
same,Potency,[14],inactive
same,Potency,[15],inactive
same,Potency,[16],inactive
same,Potency,[17],inactive
same,Potency,[18],inactive
same,Potency,[19],inactive
